Source: publication PMC4336329 (PLoS ONE, 2015)
The whole screen tested about 310,000 compounds, of which about 14,000 (4.5%) showed an effect of 50% or more. The effect is printed as a negative number. The sample as a whole holds a higher share of strong results than the screen did.

molecular target: human ether-à-go-go-related gene (hERG) potassium channel (human, UniProt Q12809); assay: primary screen, population patch clamp on CHO cells stably expressing hERG; higher = less effect of the substance
Sequence (Q12809 whole entry, looked up): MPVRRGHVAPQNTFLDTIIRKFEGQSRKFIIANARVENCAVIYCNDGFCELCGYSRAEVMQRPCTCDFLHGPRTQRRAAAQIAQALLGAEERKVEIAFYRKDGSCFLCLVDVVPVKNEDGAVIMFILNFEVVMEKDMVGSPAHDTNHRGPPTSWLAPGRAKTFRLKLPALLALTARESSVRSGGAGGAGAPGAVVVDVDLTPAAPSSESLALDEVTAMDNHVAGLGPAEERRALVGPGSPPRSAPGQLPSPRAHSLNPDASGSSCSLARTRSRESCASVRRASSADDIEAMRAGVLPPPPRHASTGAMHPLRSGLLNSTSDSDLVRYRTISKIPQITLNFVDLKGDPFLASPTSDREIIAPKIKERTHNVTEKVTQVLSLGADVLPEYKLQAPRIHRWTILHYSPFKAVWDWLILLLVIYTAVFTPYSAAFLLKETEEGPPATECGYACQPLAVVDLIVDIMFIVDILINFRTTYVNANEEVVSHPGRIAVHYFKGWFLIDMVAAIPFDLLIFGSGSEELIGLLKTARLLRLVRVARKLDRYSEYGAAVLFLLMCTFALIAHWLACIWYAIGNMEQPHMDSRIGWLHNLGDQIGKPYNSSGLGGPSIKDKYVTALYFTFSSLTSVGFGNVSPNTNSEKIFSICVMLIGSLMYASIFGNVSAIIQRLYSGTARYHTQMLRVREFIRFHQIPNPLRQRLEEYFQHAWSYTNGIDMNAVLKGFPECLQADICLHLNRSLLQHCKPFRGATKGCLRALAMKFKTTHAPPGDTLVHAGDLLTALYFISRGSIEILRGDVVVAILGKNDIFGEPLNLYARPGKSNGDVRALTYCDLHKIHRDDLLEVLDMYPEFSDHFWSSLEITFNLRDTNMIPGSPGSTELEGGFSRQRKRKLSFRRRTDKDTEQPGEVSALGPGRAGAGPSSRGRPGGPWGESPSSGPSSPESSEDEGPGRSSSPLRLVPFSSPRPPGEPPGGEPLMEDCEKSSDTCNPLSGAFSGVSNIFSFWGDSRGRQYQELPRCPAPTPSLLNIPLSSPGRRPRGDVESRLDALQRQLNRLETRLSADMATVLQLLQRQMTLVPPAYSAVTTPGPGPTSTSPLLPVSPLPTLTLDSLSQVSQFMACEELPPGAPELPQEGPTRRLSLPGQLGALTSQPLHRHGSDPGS
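Also: peak tail current of the secondary pulse compared with the same well before compound.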

Row | SMILES | hERG current change (%, negative = inhibition) at 10uM
1 | CCN(CC(=O)NCc1cccs1)C(=O)COc1cccc(C(F)(F)F)c1 | -38.2%
2 | CSCCC(NC(=O)COc1ccccc1)C(=O)N1CCOCC1 (stereo not drawn) | -9.88%
3 | CCOC(=O)N1CCN(C(=O)COc2ccc3oc4c(c3c2)CCCC4)CC1 | -50.6%
4 | COc1ccc(N2CCN(C(=O)COc3ccc4c(C)cc(=O)oc4c3)CC2)cc1 | -16.5%
5 | CCN1C(=O)CSc2ccc(C(=O)NC3CCCCC3)cc21 | -5.4%
6 | Nc1c(Cl)cc(C(=O)c2c3ccc([N+](=O)[O-])cc3[n+]([O-])n2CCC[NH3+])cc1Cl.O=C([O-])C(F)(F)F | -43.5%
7 | O=C(COC(=O)c1cccc(O)c1)NC(=O)Cc1ccccc1 | 3.25%
8 | CCOc1ccc(CN2CCN(S(=O)(=O)c3ccc(NC(C)=O)cc3)CC2)cc1OC.O=C(O)C(=O)O | -35.4%
9 | CCN1CCN(c2c(Cl)cccc2NC(=O)c2ccc([N+](=O)[O-])cc2)CC1 | -72%
10 | O=C(NCc1ccccc1)/C(=C/c1cccc([N+](=O)[O-])c1)NC(=O)c1ccco1 | -61.2%
11 | Cc1cccc(C)c1NC(=O)COC(=O)c1cc(=O)c2ccccc2o1 | 5.2%
12 | O=c1c2ccccc2[nH]c(=S)n1CCCn1ccnc1 | -0.744%
13 | Cc1ccc2c(c1)N(C(C)C(=O)NCCc1ccccc1)C(=O)CO2 (stereo not drawn) | 7.21%
14 | O=C(COC(=O)c1cc(Cl)ccc1O)NC(=O)NCc1ccccc1 | 4.6%
15 | O=C(CCC(=O)c1ccc(Oc2ccccc2)cc1)Nc1ccc(Cl)cc1Cl | 5.46%
16 | CC(CCc1ccccc1)N(C)CC(O)c1cccc([N+](=O)[O-])c1.Cl (stereo not drawn) | -68.6%
17 | Clc1ccc(SCCCN2CCCCC2)cc1.O=C(O)C(=O)O | -76%
18 | COc1ccc(CCNC(=O)C2CCN(C(=O)c3cccs3)CC2)cc1 | -0.649%
19 | CCOC(=O)C1=C(C)Nc2ccccc2N/C1=N\S(=O)(=O)c1ccc(Cl)cc1 | -7.32%
20 | CCOc1ccc2nc(NCCNC(=S)NCCCN(C)C)c(C#N)cc2c1 | 1.89%
21 | CN1C(C(=O)N2CCc3ccccc3C2)=CC(c2ccc(F)cc2)=NS1(=O)=O | -3.37%

Row | SMILES | hERG current change (%, negative = inhibition) at 10uM
22 | Cc1ccccc1CNC(=O)C1CCCN(c2nnc(C)c3c(C)n(-c4ccccc4)nc23)C1 (stereo not drawn) | -5.38%
23 | O=C(C1CC(=O)N(c2ccccc2)C1)N1CCN(c2ccccc2)CC1 (stereo not drawn) | -29%
24 | CN1CCC(N(CCc2ccccc2)C(=O)CCC(=O)O)CC1 | -1.87%
25 | COC(=O)c1ccsc1NC(=O)CS(=O)(=O)c1ccccc1 | -10.1%
26 | CCC(O)C1CCN(Cc2cn(Cc3ccccc3)nc2-c2cc3ccccc3o2)CC1 (stereo not drawn) | -65.1%
27 | Cc1cc(O)c(CN2CC=C(c3ccccc3)CC2)cc1C(C)C | -14.1%
28 | COc1cccc(C(=O)C2CCCN(Cc3ccon3)C2)c1 (stereo not drawn) | 8.72%
29 | CCCOc1ccccc1N/C(=N/c1nc(C)cc(C)n1)NC(=O)COc1ccc(OC)cc1 | -10%
30 | Cc1ccc([N+](=O)[O-])c(OCCCN2CCC(Cc3ccccc3)CC2)c1.O=C(O)C(=O)O | -89.6%
31 | O=C(Nc1nccs1)c1ccc(Cl)cc1[N+](=O)[O-] | -9.1%
32 | Cn1c(=O)c2c(nc(CN3CCN(C(=O)c4ccco4)CC3)n2Cc2ccc(F)cc2)n(C)c1=O | -44.8%
33 | COc1ccc(OCC(=O)OCC(=O)N2CC(=O)Nc3ccccc32)cc1 | -3.16%
34 | C/C(=N\NC(=O)CCC(=O)Nc1ccc(C)c(C)c1)C1CC1 | 10.7%
35 | Cc1ccc(CNc2nc(-c3cccs3)nc3ccccc23)cc1 | 12.1%
36 | N=c1c(C(=O)NC2CCCCC2)cc2c(=O)n3ccccc3nc2n1Cc1cccnc1 | -73.3%
37 | Cc1ccnc(NCc2ccccc2O)c1 | 14.6%
38 | O=C1CN(O)C=C2N=c3ccccc3=C2N1c1ccc([N+](=O)[O-])cc1 | -26.6%
39 | COc1ccc(OC(C)c2nnc(N)s2)cc1 (stereo not drawn) | -71.4%
40 | CCCCCC(=O)Nc1ccc(N2CCN(CC)CC2)c(Cl)c1 | -71.5%
41 | CC/C(=N\Nc1ccc([N+](=O)[O-])cc1[N+](=O)[O-])c1ccc(O)cc1 | 21.7%
42 | COc1ccc(CNC(=O)C(c2ccco2)N(Cc2cccs2)C(=O)Cc2cccs2)cc1 (stereo not drawn) | 10.6%

Row | SMILES | hERG current change (%, negative = inhibition) at 10uM
43 | O=C(COC(=O)c1ccc(F)c(S(=O)(=O)N2CCOCC2)c1)NC1CC1 | -17.4%
44 | Cn1c(N)c(C(=O)CNC2CCCCC2)c(=O)n(C)c1=O | 5.61%
45 | CCOC(=O)C1(CCOc2ccccc2)CCN(Cc2ccc(COC)o2)CC1 | -63.7%
46 | O=C1CC2(CCN(C(=O)c3cccc(Br)c3)CC2)Oc2ccccc21 | -85.5%
47 | O=C(NC(=S)N(Cc1ccccc1)Cc1ccccc1)c1ccccc1F | 18.5%
48 | CC(=O)Nc1nonc1-c1nc2ccccc2n1Cc1ccccc1 | 13.2%
49 | CC(C)O.CCCC1(CCC)NC(=O)N(CC(=O)N2CCN(C(=O)c3ccco3)CC2)C1=O | 5%
50 | CS(=O)(=O)c1cccc(C(=O)N(CCc2ccccc2)Cc2cccs2)c1 | -48.6%
51 | C=CCNC(=O)c1c(Cl)cnn1-c1ccc(C)cc1 | -4.22%
52 | CCOC(=O)c1c(-c2ccccc2)csc1NC(=O)CSc1ccccc1 | -4.13%
53 | CCOC(=O)Cc1csc(NC(=O)c2cccc(Cl)c2)n1 | -13%
54 | CCn1c(P(C)(=O)[O-])nc2ccccc21.[Na+] | 8.91%
55 | COc1ccc(CCNC(=O)c2cnc3n(c2=O)CCS3)cc1OC | -5.87%
56 | O=C1CC2(CCN(C(=O)COc3ccc(Cl)cc3)CC2)Oc2ccccc21 | -85.8%
57 | Clc1ccc(-c2nc(N3CCCCC3)nc3ccccc23)cc1 | 4.29%
58 | O=C(Nc1ccccc1Cl)OC1CN2CCC1CC2 (stereo not drawn) | -32.9%
59 | O=C(CCCCCN1C(=O)CCC1=O)Nc1ccc(Cl)c(C(F)(F)F)c1 | -58.7%
60 | Cc1cc(C)c(S(=O)(=O)NCc2cccnc2)c(C)c1 | -2.97%
61 | O=C(NC1=NCCS1)C1CC2CCC1C2 (stereo not drawn) | 2.05%
62 | Cc1nnc(C)c2c(C)n(C(c3ccccc3)c3ccccc3)c(C)c12 | -71.4%
63 | O=C(Cn1nnc(-c2ccccc2F)n1)OCC(=O)c1ccccc1 | 10.9%
